In the test the target is T1, Arginase-2, mitochondrial (Homo sapiens) (UniProt P78540).
T1 sequence (whole entry): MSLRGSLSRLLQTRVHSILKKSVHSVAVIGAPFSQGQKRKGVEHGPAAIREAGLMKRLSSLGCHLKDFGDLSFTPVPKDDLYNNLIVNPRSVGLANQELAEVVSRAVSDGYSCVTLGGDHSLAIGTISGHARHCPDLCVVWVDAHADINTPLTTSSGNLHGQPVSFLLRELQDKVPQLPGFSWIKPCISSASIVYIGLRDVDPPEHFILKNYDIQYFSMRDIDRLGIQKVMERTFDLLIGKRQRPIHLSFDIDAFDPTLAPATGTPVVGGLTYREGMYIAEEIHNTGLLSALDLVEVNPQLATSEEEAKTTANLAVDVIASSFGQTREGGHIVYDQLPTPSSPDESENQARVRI
Kind of test: in vitro enzyme assay to detect the production of urea directly proportional to the activity of Arginase II. The format is functional. The following applies: 30 µM. Details: scale not given: in the data most compounds retested in dose-response had high values.
As for `CCOC(=O)Cn1cccc(S(=O)(=O)N2CCCC2)c1=O`, the Percent Effect is -11.3%.

As for `COc1cc(C2SC(C)=Nc3c2c(=O)[nH]n3C2CCCC2)ccc1O` (stereo not given), the Percent Effect came out at 3.78%.

On to `CN(Cc1ccco1)[C@@H]1CN(CC2CCOCC2)[C@@H]2CCCO[C@H]12`, for which the Percent Effect was 4.87%.

For `CC1=Nc2c(c(=O)[nH]n2C2CCCC2)C(c2ccc(C(=O)O)cc2)S1` (stereo not given), the Percent Effect is 7.03%.

In the case of `COc1ccc2c(c1)OCC(CNC(=O)c1cnc(O)cn1)C2` (stereo not given), the Percent Effect was found to be 10.3%.

As for `Cc1ccc(CNCc2nnc3n2CC(C(F)(F)F)CC3)o1` (stereo not given), the Percent Effect is -7.03%.

For `COc1ccc(C(=O)N(CCC#N)Cc2ccccn2)cc1`, the Percent Effect stood at 1.62%.

Regarding `CC(C)CN1CCC(NC(=O)c2ccc(Cl)cc2Cl)CC1`, the Percent Effect was -7.03%.

With `CN(Cc1ccco1)[C@@H]1CN(Cc2nccn2C)[C@@H]2CCCO[C@H]12`, the Percent Effect came to 11.3%.

For the compound `CC1=Nc2c(c(=O)[nH]n2C2CCCC2)C(c2ccc(O)cc2)S1` (stereo not given), the Percent Effect came out at 5.95%.

With `COCCN1CCC(c2cncc(-c3cccc(Cl)c3)n2)CC1`, the Percent Effect worked out at 5.95%.

In the case of `Cc1cccc(OCC(O)CN2CCN(c3nccs3)CC2)c1` (stereo not given), the Percent Effect turned out to be 3.78%.

For `Cc1nc(NCC2CC2)nc2c1COCC21CCN(C(=O)NC(C)C)C1` (stereo not given), the Percent Effect turned out to be 7.03%.

Turning to `CC(C)CN1CCC(NC(=O)c2ccc(F)cc2F)CC1`, the Percent Effect turned out to be 7.03%.

As for `CN(C)c1ccc(NC(=O)C2CN(Cc3ccccc3)CCO2)cn1` (stereo not given), the Percent Effect stood at 10.3%.

Regarding `Fc1ccc(CNCc2nnc3n2CC(C(F)(F)F)CC3)c(F)c1` (stereo not given), the Percent Effect is 8.11%.

Consider `COc1ccc(C)cc1C(C(=O)O)N1CCN(Cc2ccccn2)CC1` (stereo not given), for which the Percent Effect amounted to 4.87%.

As for `COc1cc(C(=O)N(CCC#N)Cc2ccccn2)ccc1C`, the Percent Effect turned out to be 2.7%.

Turning to `Cc1cc(C)n(C2CN(Cc3noc(C4CC4)n3)C2)n1`, the Percent Effect was 8.11%.

`CNC(=O)[C@H]1C[C@@H]2CN(C(=O)c3ccoc3)C[C@@H]2N1S(C)(=O)=O`: the Percent Effect is 10.3%.

`Cc1cc(F)c(C(C(=O)O)N2CCN(Cc3ccccn3)CC2)cc1Cl` (stereo not given): the Percent Effect was 5.95%.

As for `Fc1ccc(CNCc2nnc3n2CC(C(F)(F)F)CC3)cc1` (stereo not given), the Percent Effect is -13.5%.

Take `c1ccc(OC2COC3(CCN(CC4CC4)CC3)C2)nc1` (stereo not given): the Percent Effect was -16.8%.

Consider `O=C(NCc1ccccn1)[C@]12COC[C@H]1CN(Cc1cccnc1)C2`, for which the Percent Effect was -5.95%.

For `COc1ccc(C(=O)N2C[C@@H](C(=O)O)[C@H](c3ccccc3)C2)c(O)c1`, the Percent Effect is 9.19%.

For the compound `COc1ccc2c(c1)OCC(CNC(=O)c1cnc(NC(C)C)nc1)C2` (stereo not given), the Percent Effect was 2.7%.

As for `O=c1[nH]c2c(c(=O)n1C1CCCCC1)CCC2Nc1ccc(Cl)cc1` (stereo not given), the Percent Effect was -2.7%.

With `CC(C)(C)OC(=O)Cn1cccc(S(=O)(=O)N2CCCCCC2)c1=O`, the Percent Effect was found to be 5.95%.

Turning to `CC(C)(C)n1cc(NC(=O)C2CN(Cc3ccccc3)CCO2)cn1` (stereo not given), the Percent Effect is 0.54%.

For the compound `COc1ccc(OCC(O)CN2CCN(c3nccs3)CC2)cc1` (stereo not given), the Percent Effect is -8.11%.

With `CC(C)CS(=O)(=O)CC(=O)N1CCCC1c1noc(C2CC2)n1` (stereo not given), the Percent Effect amounted to 5.95%.

`Cc1cc(NC(=O)C2CN(Cc3ccccc3)CCO2)ccn1` (stereo not given): the Percent Effect was determined as 3.78%.

For `CC(C)NC(=O)[C@]12COC[C@H]1CN(Cc1cnn(C)c1)C2`, the Percent Effect was -13.5%.

In the case of `Cc1ccc([C@@H]2CN(S(=O)(=O)N3CCC(C)CC3)C[C@H]2N(C)C)cc1`, the Percent Effect was found to be 7.03%.

Turning to `CCC(C(=O)NCc1ccccn1)N(c1cccc(C)c1)S(C)(=O)=O` (stereo not given), the Percent Effect was 9.19%.

Turning to `Cc1noc(CNC(=O)N2CCN(c3nc(C)c(C)s3)CC2)n1`, the Percent Effect came out at 5.95%.

As for `CCS(=O)(=O)CC(=O)N1CCCC1c1noc(C2CC2)n1` (stereo not given), the Percent Effect stood at 2.7%.

In the case of `COCc1csc(NC(=O)N2CCC(Cc3cnn(C)c3)C2)n1` (stereo not given), the Percent Effect is 2.7%.

For `CCCNC(=O)c1cc(Br)c2c(c1)OCCO2`, the Percent Effect was 5.95%.

For the compound `O=C(NCCO)c1coc(CN2CCN(c3ccccc3F)CC2)n1`, the Percent Effect was -8.11%.

The values above are taken from ChEMBL document CHEMBL3988442, “University of Dundee, Small-Polar-MMV Screening Library” (2021).
